Sm TGR block = S. mansoni TGR enzyme inhibition | Q962Y6 | purified TGR, DTNB reduction, TNB absorbance 405 nm | Potency, µM (doses to about 114 µM), for the others: at the top dose activity change, negative = inhibition, most hits filed as inhibitors | hit rate 3% among 360,000 | AID 485364; also: nearly all actives have a fitted effect of over 60% in size
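First, TGR (20 nM dispensed) and NADPH were mixed with compound. Second, a 15 min room-temperature incubation followed. Third, further NADPH and then DTNB were added to start the reaction. Finally, TNB absorbance was monitored kinetically.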
RE007 growth inh = less growth of the S. pombe RE007 Vpr strain. S. pombe RE007 Vpr strain, BacTiter-Glo ATP luminescence, 24 h. Potency, µM (doses to about 92.2 µM), inactives show at the highest dose activity change, negative = less growth, hits mostly inhibitors. hit rate 0.21% among 360,000. AID 651644; active = well fitted falling curve with a large enough effect; inconclusive = small, poorly fitted or top-dose-only effect; inactive = no such curve, though single readings can be large or run the other way; also: nearly all actives have a fitted effect of over 50% in size
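Fission yeast strain RE007, carrying one chromosomally integrated HIV-1 vpr copy, was seeded at OD 0.01 in PMG+AL medium with 23 nL pinned compound. After 24 h at 30 °C and 99% humidity, viability was read by BacTiter-Glo luminescence.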
LASV entry inh = Lassa virus entry inhibition; AID 540256; Potency, µM (highest dose often 37.9 µM), without a hit: at the top dose activity change, negative = inhibition, most hits filed as inhibitors; hit rate 1.2% among 300,000; Lassa virus pseudotype entry inhibition, cell reporter; calls by dose curve; tested in HEK293 cells; also: nearly all actives have a fitted effect of over 50% in size
HCV inhibitor = HCV inhibition | Potency, µM (series often up to 41.8 µM), for inactives: at the top dose activity change, negative = inhibition, usual class: inhibitors | hit rate 3.4% among 340,000 | Huh7.5.1 HCVcc-Cre infection, luciferase reporter, 44 h | AID 651820
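Reporter virus HCVcc-Cre (~0.5 moi) infects cells exposed to compound; seeding density 1,000 cells/well with 4 h settling beforehand. Luminescence, 15 sec read, taken 44 h post-infection following a 15 min RT substrate incubation.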
FMDV inh = blocks foot and mouth disease virus. FMDV antiviral cell-based qHTS. Potency, µM (doses to about 57.9 µM), for inactives: at the highest dose activity change, negative = inhibition, most hits filed as inhibitors. hit rate 1.2% among 410,000. AID 1159524; calls by dose curve; tested in HEK293T cells; also: read-out not given here; nearly all actives have a fitted effect of over 45% in size
* marks the source's active call; other numbers are inactive results; [ ] = dose if it differs, or a comment. Hits are enriched below; roughly 7.2% of the tested compounds scored in any of these assays. Unless noted, calls follow the shape of the dose curve; as a rule, active = well fitted curve in the direction sought with a large enough effect; inconclusive = small, poorly fitted or top-dose-only effect, or another doubt; inactive = no such curve, though single readings can be large; an effect the other way counts as inactive or inconclusive. % is scaled to controls: 0 for no effect and ±100 for the full control effect; potency is read from the fitted curve at half-maximal effect.

Cc1cccc(Cn2c(=O)n(-c3cc(C)cc(C)c3)c(=O)c3oc4ccccc4c32)c1 was read as Sm TGR block 7%, LASV entry inh 1%[46.1 µM] and FMDV inh -18%.
Screening O=C(Nc1cccc(F)c1)N1CCCC2(CCN(C(=O)c3cc(C(F)(F)F)cc(C(F)(F)F)c3)CC2)C1 returned FMDV inh -5%.
`CC1CCN(C(=O)c2[nH]cnc2C(=O)N[C@@H](C)C(=O)OCc2ccccc2)CC1` gave Sm TGR block -7%, RE007 growth inh 74%, HCV inhibitor 3.5µM* and FMDV inh -29%.
For C[C@H](NC(=O)c1nc[nH]c1C(=O)NCCCCCNC(=O)OC(C)(C)C)C(=O)OC(C)(C)C the results were Sm TGR block 0%, RE007 growth inh -8%, HCV inhibitor 11µM* and FMDV inh inconclusive.
For CC(C)C[C@H](NC(=O)c1nc[nH]c1C(=O)NCCCCCNC(=O)OC(C)(C)C)C(=O)OC(C)(C)C the results were Sm TGR block -6%, RE007 growth inh 11%, HCV inhibitor -19% and FMDV inh inconclusive.
`C/C=C(\C)C(=O)OC1CC(C)(C)C[C@H]2C3=CC[C@@H]4[C@@]5(C)CCC(O[C@@H]6O[C@@H](C(=O)O)[C@@H](O)C(O[C@@H]7OC[C@H](O)[C@@H](O)[C@@H]7O[C@@H]7OC(CO)C(O)[C@@H](O)[C@@H]7O)C6O[C@@H]6OC(CO)C(O)C(O)C6O)[C@@](C)(CO)[C@@H]5CC[C@]4(C)[C@]3(C)CC(O)[C@@]12CO` (some centres not stated) gave RE007 growth inh 6%, HCV inhibitor 11µM* and FMDV inh -18%.
C[C@H](NC(=O)c1nc[nH]c1C(=O)N[C@H](C)c1ccccc1)C(=O)OC(C)(C)C was read as Sm TGR block 7%, RE007 growth inh 7%, HCV inhibitor 13µM* and FMDV inh 0%.
`CN(Cc1ccccc1)C(=O)CSc1nc2ccsc2c(=O)n1-c1ccc(F)cc1` gave Sm TGR block -4%, LASV entry inh -3%[46.1 µM] and FMDV inh -5%.
Screening C[C@H](NC(=O)c1nc[nH]c1C(=O)NC(c1ccccc1)c1ccccc1)C(=O)OC(C)(C)C returned Sm TGR block -11%, RE007 growth inh -15%, HCV inhibitor inconclusive and FMDV inh -21%.
For COC(=O)C1OC(OC2CC[C@]3(C)C(CC[C@@]4(C)[C@@H]3CC=C3[C@@H]5CC(C)(C)CC[C@]5(C(=O)OC5OC(CO)C(O)C(O)C5O)CC[C@]34C)C2(C)C)C(O)C(O)C1O[C@H]1OCC(O)C(O)C1O (some centres not stated) the results were RE007 growth inh 11%, HCV inhibitor 10µM* and FMDV inh -26%.
Screening CC1(C)CC[C@]2(C(=O)O[C@@H]3OC(CO)[C@@H](O)[C@H](O)[C@H]3O)CC[C@]3(C)C(=CCC4[C@@]5(C)CC[C@H](O[C@@H]6OC(C(=O)O)[C@@H](O)[C@H](O)[C@H]6O)C(C)(C)C5CC[C@]43C)[C@@H]2C1 (some centres not stated) returned RE007 growth inh inconclusive, HCV inhibitor 4% and FMDV inh -27%.
For CC(C)(C)OC(=O)CNC(=O)c1[nH]cnc1C(=O)NCCCCCNC(=O)OC(C)(C)C the results were Sm TGR block 7%, RE007 growth inh -8%, HCV inhibitor inconclusive and FMDV inh 16µM*.
CC1(C)C[C@H]2C3=CCC4[C@@]5(C)CC[C@H](O)[C@@](C)(CO)C5CC[C@@]4(C)[C@]3(C)C[C@@H](O)[C@@]2(CO)[C@@H](O)[C@@H]1O (some centres not stated) was read as RE007 growth inh 6%, HCV inhibitor 4% and FMDV inh -18%.

Compound activity deposited in PubChem BioAssay by National Center for Advancing Translational Sciences (NCATS).
